Measured values taken from PubChem BioAssay (NCI).
About 83,000 compounds went through this panel and 20% of them were active in at least one assay; those are over-represented in the sample as a whole.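 Treatment: one concentration, 48 hours, 96-well format. Scoring: percent growth, with anything below 10 considered active.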 Values without a mark were called inactive. Activity calls are given as the source filed them.

tested on: HS 578T breast; test: NCI-60 one-dose screen, 48 h (100 = growth as untreated, 0 = no growth, -100 = all killed); conditions: 10 µM unless noted

Row | SMILES | growth
1 | Oc1c(I)cc(I)cc1CNCCN(Cc1ccccn1)Cc1ccccn1 | -11.3% (active)
2 | C=CC[Se]C(=O)Cc1c(C)n(C(=O)c2ccc(Cl)cc2)c2ccc(OC)cc12 | -12.7% (active)
3 | CCC(=C(c1ccc(OCCN2CCCCC2)cc1)c1ccc(OCCN2CCCCC2)cc1)c1ccc(Cl)cc1 | -77.1% (active)
4 | Cc1ccc(/C=C2\COc3ccc(O)cc3C2=O)cc1 | 97.5%
5 | COc1cc2nc3cc([N+](=O)[O-])ccc3c(NCCNCC(C)O)c2cc1OC (centres undefined) | -1.12% (active)
6 | O=C(NNC(=O)c1ccc(NC(=O)c2ccccn2)cc1)Nc1ccc([N+](=O)[O-])cc1 | 75.6%
7 | O=C(Nc1ccc(Oc2cccc(F)c2)c(Cl)c1)c1cccnc1 | 31.3%
8 | CCCc1c(OC(=O)c2ccccc2)nc2[nH]c(=O)sc2c1C | 99.9%
9 | CCCCCN1C(=O)/C(=c2\sc3n(c2=O)C2C(NN=3)N(CC)C(=O)N2CC)c2ccccc21 (centres undefined) | -17.6% (active)
10 | CCOC(=O)c1cc(C)n(-c2ccc(C(=O)O)cc2)c1C | 90.8%
11 | O=C1NC(=O)C(Cc2ccc(OCc3ccc(-c4ccc(Cl)cc4Cl)cc3)cc2)S1 (centres undefined) | 65.1%
12 | CC/C=C\C[C@H](O)C/C=C1/C(=O)C=C[C@@H]1C/C=C\CCCC(=O)N(C)C | 16.4%
13 | NC(=O)CSc1oc(-c2ccccc2)nc1S(=O)(=O)c1ccc(Br)cc1 | 56.1%
14 | COc1cc(-c2nccc3[nH]c(-c4ccc5cc[nH]c5c4)nc23)cc(OC)c1OC | 31.1%
